Structures are written as SMILES. In all, about 52,000 compounds went through this assay and about 1,700 (3.3%) were called active. No stated cut-off is given here; in the data, active means survival mostly below about 52% (no sharp cut-off); inactive means mostly above about 56%. The entries come from a sample that favours actives as a whole.

The subject of this test is Wild type. In words: S. aureus survival, RN4220 and DeltatarO strains – OD600, teichoic acid synthesis inhibitors, primary screen (AID 463173). The note with it: S. aureus RN4220 wild type/DeltatarO growth, OD600, 18 h, hits give low values, concentration not given here.
For the compound `Cc1ccccc1-n1c(/C=C/c2ccc(N(C)C)cc2)nc2ccccc2c1=O`, the survival was 7% (active).
Under `CCc1ccc(OCC(=O)N2CCN(CCc3ccccn3)CC2)cc1` stands 83% (inactive); under `CC(=O)c1ccc(NC(=O)c2sc3nc4c(cc3c2N)N2CCC4CC2)cc1`, 95% (inactive).
For `O=C(Nc1ccc(Cl)cc1C(=O)c1ccccc1)c1ccccc1Br` the value was 5% (active).
On to `CN1C(=O)C(=Cc2ccco2)C(=O)N(C)C1=O`, for which the survival is 109% (inactive).
Consider `CSc1ncc(C(=O)Nc2ccc(Cl)cc2C(=O)c2ccccc2)c(C)n1`, for which the survival was 88% (inactive).
Under `COc1ccc(CC2C(=O)N(C)C(=O)N(C)C2=O)cc1` stands 112% (inactive); under `COc1cccc(-n2c(/C=C/c3cccc(C)c3)nc3ccccc3c2=O)c1`, 0% (active); under `O=C(Nc1ccccc1)N(Cc1ccc2c(c1)OCO2)C1CCN(Cc2ccccc2)CC1`, 78% (inactive).
For `O=C(Nc1ccc(Br)cc1C(=O)c1ccccc1Cl)c1ccc(Br)cc1` the value was 136% (inactive); for `CSc1nc2ccccc2c(=O)n1-c1ccccc1C`, 107% (inactive); for `CC(C)(C)c1ccc(OCC(=O)Nc2ccc(Cl)cc2C(=O)c2ccccc2)cc1`, 63% (inactive).
For `Nc1c(C(=O)Nc2cccc(Br)c2)sc2nc3c(cc12)N1CCC3CC1` the value was 63% (inactive); for `O=S1(=O)N(Cc2ccccc2Cl)CCCN1Cc1ccccc1Cl`, -4% (active); for `CCCOc1ccc(CCN)cc1Cl`, 107% (inactive).
With `Cc1ccc(NC(=O)N(Cc2ccc3c(c2)OCO3)C2CCN(Cc3ccccc3)CC2)cc1C`, the survival is -1% (active).
For `COc1ccc(CNCC(=O)N2CCC3(CC2)OCCO3)cc1` the value was 107% (inactive); for `O=S1(=O)N(Cc2ccccc2)CCCN1Cc1cccc(Cl)c1`, 78% (inactive).
Under `c1cc(C2CCNCC2)ccn1` stands 104% (inactive); under `O=c1c2ccccc2nc(/C=C/c2ccccc2)n1-c1ccccc1F`, 97% (inactive); under `Nc1c(C(=O)Nc2ccc(Br)cc2F)sc2nc3c(cc12)N1CCC3CC1`, 134% (inactive).
For `O=C(Nc1ccc(Br)cc1C(=O)c1ccccc1Cl)c1ccccc1F` the value was 76% (inactive).
As for `O=C(Nc1ccc(Cl)cc1C(=O)c1ccccc1)c1cc(Cl)cc(Cl)c1`, the survival was 140% (inactive).
As for `Cc1ccc(C)c(CN2C(=O)c3ccccc3Sc3ccc(C(=O)N4CCC5(CC4)OCCO5)cc32)c1`, the survival was 14% (active).
For the compound `O=c1c2ccccc2nc(/C=C/c2ccccc2F)n1-c1cccc(O)c1`, the survival was 11% (active).
Under `CCCCCn1c(=O)c(C(=O)Nc2ccccc2S(N)(=O)=O)c(O)c2ccccc21` stands 0% (active); under `COC(=O)c1ccc(NC(=O)c2cccn(Cc3ccccc3C)c2=O)cc1`, 88% (inactive).
Under `Cc1cc(NC(=O)c2cccn(Cc3cccc(Cl)c3)c2=O)no1` stands 72% (inactive); under `O=C(COc1ccccc1)N1CCN(Cc2ccc(Br)cc2)CC1`, 100% (inactive); under `Cc1ccc(Cn2cccc(C(=O)Nc3cc(C)on3)c2=O)cc1`, 81% (inactive).
Regarding `O=c1c2ccccc2nc(/C=C\c2ccccc2F)n1-c1ccc(O)cc1`, the survival is 73% (inactive).
For `CN1CCc2c(C#N)c(Cl)nc(NCc3ccccc3)c2C1` the value was 103% (inactive); for `CCc1cc2c(s1)NC(=O)CN=C2c1cccs1`, 112% (inactive).
As for `Nc1c(C(=O)Nc2ccc(F)c(Cl)c2)sc2nc3c(cc12)N1CCC3CC1`, the survival is 105% (inactive).
For `CCOc1ccc(-n2c(/C=C/c3ccccc3)nc3ccccc3c2=O)cc1` the value was 136% (inactive); for `Cc1oc(-c2ccc(Cl)cc2)nc1CN1C(=O)CN=C(c2ccccc2)c2ccccc21`, 80% (inactive).
With `COc1cccc(-n2c(/C=C\c3ccc(Cl)cc3)nc3ccccc3c2=O)c1`, the survival is 48% (inactive).
Under `Cc1cccc(CN2CCN(C(=O)COc3ccccc3)CC2)c1` stands 108% (inactive); under `N#Cc1cc2c(nc1SCC(=O)Nc1ccc(C(F)(F)F)cc1)C1CCN2CC1`, 0% (active).
In the case of `COc1cc(OC)cc(C(=O)Nc2ccc(Cl)cc2C(=O)c2ccccc2Cl)c1`, the survival was 139% (inactive).
As for `COC(=O)C1=C(C)OC(N)=C(C#N)C12C(=O)Nc1ccc(C)cc12` (configuration not stated), the survival is 96% (inactive).
With `N#Cc1cc2c(nc1SCC(=O)Nc1ccc(F)c(Cl)c1)C1CCN2CC1`, the survival was -2% (active).
With `N#Cc1cccc(NC(=O)CSc2nc3c(cc2C#N)N2CCC3CC2)c1`, the survival was 76% (inactive).
Under `Cc1ccc(NC(=O)N(Cc2ccc3c(c2)OCO3)C2CCN(Cc3ccccc3)CC2)cc1Cl` stands 133% (inactive); under `Cc1cccc(NC(=O)Cn2cc(C(=O)c3ccccc3)c3ccccc32)c1C`, 71% (inactive); under `COc1ccccc1NC(=O)N(Cc1ccc2c(c1)OCO2)C1CCN(Cc2ccccc2)CC1`, 78% (inactive).
On to `CCCCn1c(=O)c(C(=O)NC)c(O)c2ccccc21`, for which the survival is 112% (inactive).
Turning to `O=C(Nc1ccc2c(c1)OCO2)c1cccn(Cc2ccc(F)cc2)c1=O`, the survival was 59% (inactive).
In the case of `Nc1c(C(=O)Nc2ccc(Cl)cc2)sc2nc3c(cc12)N1CCC3CC1`, the survival was 95% (inactive).
As for `CC(c1ccccc1F)n1cc(C(=O)NC2CCCC2)nn1` (configuration not stated), the survival was 103% (inactive).
Take `CCOC(=O)c1ccc(NC(=O)c2sc3nc4c(cc3c2N)N2CCC4CC2)cc1`: the survival was 84% (inactive).
For `Cc1ccc(CN2C(=O)c3ccccc3Sc3ccc(C(=O)N4CCC5(CC4)OCCO5)cc32)cc1` the value was 75% (inactive).
Under `CC(C)(C)c1ccc(C(=O)Nc2ccc(Cl)cc2C(=O)c2ccccc2)cc1` stands 3% (active).
As to `O=c1[nH]c2ccccc2c(=O)n1-c1ccc(Cl)c(Cl)c1`, the survival is 91% (inactive).
As for `NC(=O)CN1C2CCC1CC(NC(=O)C1CC1)C2` (configuration not stated), the survival was 103% (inactive).
For `C1CNC2NCCNC2N1` (configuration not stated) the value was 125% (inactive).
Regarding `Cn1c(=O)n(C)c2cc(CNCCc3ccc(F)cc3)ccc21`, the survival is 86% (inactive).

Source of the values: PubChem BioAssay AID463173 (ICCB-Longwood Screening Facility, Harvard Medical School, 2010).
